Reference: PubChem BioAssay (NCI)
The panel holds about 79,000 compounds, 15% with a hit somewhere; the sample as a whole holds those more often. Values without a mark were called inactive. Active and inactive are the calls of the source. Cut-off read from the data, not from the text of the source: active = growth inhibition above about 70%; inactive = the rest.

Columns and labels:
[1] = NCI Yeast Anticancer Drug Screen. Data for the rad50 strain (AID 155);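 note: 0% = growth of vehicle-only cultures of the same strain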; settings: S. cerevisiae rad50 strain growth inhibition; at 50.0 µM; hits give high values
Method in brief: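 Compounds were tested on a yeast strain with an engineered DNA damage repair alteration; the reported value is growth inhibition normalised to vehicle treatment.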

[2] = NCI Yeast Anticancer Drug Screen. Data for the mec2-1 strain (AID 157); settings: S. cerevisiae mec2-1 strain, at 50.0 µM, hits give high values
Method in brief: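 Yeast mec2-1 mutant treated with compound. Readout: growth inhibition vs vehicle controls.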

[3] = NCI Yeast Anticancer Drug Screen. Data for the sgs1 mgt1 strain (AID 161);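 note: 0% = growth of cultures given vehicle only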; settings: S. cerevisiae sgs1 mgt1 strain, at 50.0 µM, hits give high values
Method in brief: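 Mutant yeast exposed to compound; growth scored against vehicle-only wells.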

[4] = NCI Yeast Anticancer Drug Screen. Data for the cln2 rad14 strain (AID 165);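 note: 0% = growth equal to vehicle treated cultures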; settings: S. cerevisiae cln2 rad14 strain, at 50.0 µM, hits give high values
Method in brief: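 cln2 rad14 yeast strain; compound exposure; growth inhibition read vs vehicle controls.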

[5] = NCI Yeast Anticancer Drug Screen. Data for the bub3 strain (AID 167); settings: S. cerevisiae bub3 mutant strain, at 50.0 µM, hits give high values
Method in brief: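 Growth of a checkpoint-deficient yeast mutant is measured after compound exposure. Values represent inhibition relative to vehicle.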

[6] = NCI Yeast Anticancer Drug Screen. Data for the mlh1 rad18 strain (AID 175); settings: S. cerevisiae mlh1 rad18 strain growth inhibition; at 50.0 µM; hits give high values
Method in brief: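 Yeast w/ defined DNA-repair lesions; compound exposure; growth vs vehicle controls → % inhibition.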

| SMILES | growth inhibition [1] | growth inhibition [2] | growth inhibition [3] | growth inhibition [4] [%] | growth inhibition [5] | growth inhibition [6] |
| --- | --- | --- | --- | --- | --- | --- |
| CC1(C)C(c2ccccc2)C12CCC1(C2=O)C(c2ccccc2)C1(C)C (configuration not stated) | -41.8% | -27.8% | -36% | -6.8 | -16.9% | -52.4% |
| Cc1cc2c(c(C(=O)NCC(=O)N[C@@H](C)C(=O)OCc3ccccc3)c1)Oc1c(cc(C)cc1C(=O)NCC(=O)N[C@@H](C)C(=O)OCc1ccccc1)S2 | 26.4% | 16.8% | 23.8% | 33 | 19.6% | 33.2% |
| C1COCCN1.C1COCCN1.N.N.[Cl-].[Pt+2] | -9.5% | -5.4% | -38.1% | -14.2 | -2.45% | -14.8% |
| O=c1c(O)c(-c2cccnc2)oc2ccc(Cl)cc12 | -2.1% | 17.8% | 12.8% | 21.6 | 16.7% | 0.4% |
| NC(=S)N/N=C\C(CC(O)C(O)CO)=N\NC(N)=S (configuration not stated) | 4.95% | 6.55% | 4.45% | 8.7 | 12.4% | 10.2% |
| COC(=O)N/N=C(\c1ccc(OC)cc1)C(c1ccc(OC)cc1)C1(O)C(=O)Nc2c(C)cc(Cl)cc21 (configuration not stated) | 20.1% | 14.8% | -4.35% | -30.6 | 18.6% | 18.6% |
| CCOC(CNCCC(=O)OC)OCC | -31.9% | -59.2% | -23.4% | -8 | -5.35% | -29.1% |
| C1CC(CCN2CCOCC2)CCN1 | -16.4% | -46.6% | -17.3% | 9.8 | -2.7% | -8.45% |
| CNC(=O)Nc1nnnc2ccccc12 | 10.1% | 1.45% | -4.05% | -10.6 | -0.15% | 13.9% |
| CCCC1CC(=O)NC1C(=O)O (configuration not stated) | -8.75% | -7.85% | -6.85% | -21.9 | -5.25% | -24.4% |
| CCOC(=O)C1SC(=Nc2ccc(C)c(C)c2)N=C1C (configuration not stated) | -20.2% | -7.4% | -22.4% | 19.7 | 4.85% | 7.15% |
| Nc1cc2c(cc1/C=C1\CCNC1=O)OCO2 | -5.65% | -12.1% | -22.2% | -6.6 | -11.8% | -4.85% |
| Cc1cc(=O)c2cc(Cc3ccc(N)cc3)ccc2[nH]1 | 8.35% | -16.7% | -8% | 3.05 | -3.45% | 0.65% |
| COc1ccc2c(c1)OC1c3ccccc3OCC21 (configuration not stated) | 26.1% | 11.6% | 15.8% | 12.3 | 27.9% | 30.2% |
| ON(C(=S)Nc1ccccc1)c1ccccc1 | 20.9% | 12.8% | 21.1% | -13.7 | 8.3% | 15.9% |
| Nc1ccccc1/C=C(\C(=O)O)c1ccccc1 | -19.9% | -4.45% | 14.8% | 12.4 | -0.6% | 11.4% |
| CCOC(=O)C(C)(C)Oc1ccc2c(=O)cc(-c3ccc(Cl)cc3)oc2c1 | -19.6% | -20.1% | -30.3% | -14.5 | -38.9% | -29.4% |
| CC(=O)OCc1cc(Cl)c(OC(C)=O)c(COC(C)=O)c1 | 7.75% | -10.2% | 8.8% | 20.1 | -9.05% | 3.65% |
| CC(c1ccccc1)C(C)(C)O (configuration not stated) | 10.2% | -8.25% | 27% | 20.3 | -14.5% | -4.95% |

| SMILES | growth inhibition [1] | growth inhibition [2] | growth inhibition [3] | growth inhibition [4] [%] | growth inhibition [5] | growth inhibition [6] |
| --- | --- | --- | --- | --- | --- | --- |
| CC(C)(C)c1cc(/C=C/c2cc(/C=C/c3cc(C(C)(C)C)c(O)c(C(C)(C)C)c3)c([N+](=O)[O-])cc2[N+](=O)[O-])cc(C(C)(C)C)c1O | 20.2% | -0.15% | 1.85% | -45.7 | 3.65% | 5.8% |
| O=C(Nn1c(=S)[nH][nH]c1=S)c1ccccc1 | 17.1% | -4.05% | -2.35% | -12.2 | -14.5% | 21.4% |
| CCCCCCCCCCCCCCCCOC(=O)/C=C/c1ccccc1 | -8.35% | -2.35% | -7.45% | -8.55 | -12.3% | 9.1% |
| OC(C1=C/C(=C\c2ccncc2)c2ccccc21)c1ccncc1 (configuration not stated) | 84.7% (active) | 86.5% (active) | 96.8% (active) | 47.6 | 86.3% (active) | 93% (active) |
| CN1CCOC(=O)C(C#N)=C1c1ccccc1 | -26.5% | 6.95% | -9.15% | -17 | -7.25% | -3.15% |
| O=C1CCC(=O)N2CCCCN12 | -4.7% | -12.4% | 11% | 18.6 | 22.5% | 13.1% |
| CCC(=O)C12CCCC1=NC(=N)N=C2C1=NC(=N)N=C2CCCC21C(=O)CC (configuration not stated) | -10.3% | 12.4% | -14.2% | 2.75 | -1.7% | 5.2% |
| CCc1cccc(C)c1NC(=S)NC(=O)c1ccccc1C(=O)NC(=S)Nc1c(C)cccc1CC | 12.3% | 7.7% | 0.95% | 20.9 | 11.8% | 20.4% |
| CC(=O)NCCO | -12.7% | -22.8% | -12.7% | -19.4 | 3.9% | 7.25% |
| CCOc1ccc(C=O)cc1OCC | 0.15% | -25.4% | -9.3% | -15.8 | -2.7% | -10.3% |
| CC(C)C(C)(O)c1ccccc1 (configuration not stated) | -3.15% | -28.8% | 5.35% | -10.9 | 0.35% | 0.9% |
| CN(C)C(CO)(CO)CO | 15.3% | -7.5% | 3% | -0.75 | 3.3% | 2.3% |
| O=C(O)COc1cccc([N+](=O)[O-])c1 | 3% | -10.3% | -9.9% | -62.5 | -5% | -17.4% |
| CC(C)(C)C1=NNC(c2ccccc2)C1 (configuration not stated) | 5.25% | -3.75% | -14.7% | 5.5 | -1.25% | 12.6% |
| COc1ccc(OC)c(NC(=O)Oc2cc(C)c(Cl)c(C)c2)c1 | 5.85% | -1.85% | 7.1% | 8.25 | 9.1% | 6.35% |
| O=C1C=CC(=CC=C2C=CN(CCCCCCO)C=C2)C=C1 | 18.4% | 6.05% | 26.2% | 13.8 | 8.65% | 16.1% |
| COc1c2c(cc3c(CCc4ccccc4)cc(=O)oc13)CCC(C)(C)O2 | -5.95% | -22.8% | -6.5% | 15.4 | -5.75% | -27.3% |
| CCCCCCNc1ncnc2c1cnn2C | 5.3% | 6.85% | 1.45% | -17.9 | 38.7% | 3.4% |
